# BoNT-A LC inh2 = inhibitors of Botulinum neurotoxin A light chain protease. multiplex microsphere protease substrate cleavage, flow cytometry. inhibition, % at 10 µM. 360,000 compounds, 0.17% hits. AID 588499; in the data active = inhibition above about 30%; inconclusive = no clear call, values can overlap the other calls
# Autofluor counter = counter-screen for toxin protease inhibitors: compound fluorescence; fluorescence intensity (test concentration not listed); 360,000 compounds, 3.1% hits; compound autofluorescence counterscreen, microsphere flow cytometry; stronger effect = higher value; in the data active = fluorescence intensity above about 16000; inconclusive = no clear call, values can overlap the other calls
# BoNT-F LC inh = blocks Botulinum neurotoxin F light chain protease; Multiplex microsphere protease cleavage assay, flow cytometry; AID 588497; 360,000 compounds, 0.22% hits; inhibition, % at 10 µM; in the data active = inhibition above about 35%, passing the limit was not always enough; inconclusive = no clear call, values can overlap the other calls
# Anthrax LF inh2 = blocks Bacillus anthracis lethal factor protease; 360,000 compounds, 0.12% hits; P15917; multiplex microsphere protease cleavage assay, LF; inhibition, % at 10 µM; in the data active = inhibition above about 30%; inconclusive = no clear call, values can overlap the other calls
# Target sequence (P15917 whole entry, looked up): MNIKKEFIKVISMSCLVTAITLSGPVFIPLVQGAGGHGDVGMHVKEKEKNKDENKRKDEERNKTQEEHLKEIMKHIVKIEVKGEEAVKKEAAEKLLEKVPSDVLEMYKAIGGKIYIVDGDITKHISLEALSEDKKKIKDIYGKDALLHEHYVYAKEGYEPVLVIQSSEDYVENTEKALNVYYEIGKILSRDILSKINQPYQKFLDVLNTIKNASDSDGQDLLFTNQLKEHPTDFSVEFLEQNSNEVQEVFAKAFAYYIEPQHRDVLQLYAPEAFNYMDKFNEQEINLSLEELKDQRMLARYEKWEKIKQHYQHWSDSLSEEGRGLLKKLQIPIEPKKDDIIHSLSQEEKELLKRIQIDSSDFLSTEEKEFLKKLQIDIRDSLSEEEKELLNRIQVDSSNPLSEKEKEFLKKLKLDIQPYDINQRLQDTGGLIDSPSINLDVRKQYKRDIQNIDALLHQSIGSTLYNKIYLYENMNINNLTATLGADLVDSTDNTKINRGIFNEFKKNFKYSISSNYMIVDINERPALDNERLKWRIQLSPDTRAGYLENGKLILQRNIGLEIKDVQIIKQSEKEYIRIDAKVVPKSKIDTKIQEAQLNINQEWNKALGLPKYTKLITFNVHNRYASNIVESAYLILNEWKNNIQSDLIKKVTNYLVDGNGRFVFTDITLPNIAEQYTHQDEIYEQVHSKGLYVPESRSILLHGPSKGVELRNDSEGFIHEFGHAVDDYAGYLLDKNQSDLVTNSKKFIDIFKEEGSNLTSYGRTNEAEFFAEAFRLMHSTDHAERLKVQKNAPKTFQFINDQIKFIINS
# MazF activator = activators of E. coli MazEF toxin-antitoxin RNase; P0AE70; FAM/BHQ RNA-DNA oligo cleavage fluorescence, 5 h; 350,000 compounds, 0.32% hits; activation, % at 20 µM; in the data active = activation above about 50%
# BoNTA LC inh 1 = BoNT/A light chain protease inhibition. AID 602139. 720 compounds, 3% hits. shares compounds with BoNT-F LC inh. multiplex microsphere protease assay, flow cytometry. inhibition, % at 10 µM; in the data active = inhibition above about 32%
# BoNTF LC inh 1 = blocks botulinum neurotoxin F light chain protease; shares compounds with BoNT-F LC inh; AID 602140; 720 tested, under 10 active; multiplex microsphere protease cleavage assay, flow cytometry; inhibition, % at 10 µM
# Anthrax LF CP1 = blocks anthrax lethal factor protease | multiplex microsphere protease cleavage assay, LF | shares compounds with BoNT-F LC inh | inhibition, % at 10 µM | 720 tested, under 10 active | AID 602142
# Hits are given with their value; - = inactive; ? = inconclusive; . = no result given. Shown are actives, neighbours in structure and some others; about 3.7% of the full set was active somewhere. Unless noted, the rule behind the calls is not given here.
SMILES,BoNT-A LC inh2,Autofluor counter,BoNT-F LC inh,Anthrax LF inh2,MazF activator,BoNTA LC inh 1,BoNTF LC inh 1,Anthrax LF CP1
CCC(=O)N1CCc2cc(-c3csc(NC(=O)c4ccco4)n3)ccc21,-,-,35,-,-,-,-,-
COc1cc(CNC(C)C)c(Br)cc1OC1CCCC1,-,-,-,-,-,.,.,.
COc1cccc(S(=O)(=O)NCc2ccc(C(=O)NCC3CCCO3)cc2)c1 (stereo not given),-,-,38,-,-,-,-,-
O=C(CN1CCOCC1)NCCc1ccccc1,-,-,-,31,-,-,-,-
COc1ccc(-n2cc(CNCCCn3ccnc3)c(-c3cccc(F)c3)n2)cc1,-,-,37,-,-,-,-,-
CCOC(=O)c1cc(C(=O)c2cccs2)n2ccc(C(C)=O)cc12,35,-,-,-,-,-,-,-
COc1ccc(C(=O)NC(C)CCc2ccccc2)c(O)c1 (stereo not given),-,-,-,-,-,.,.,.
CCn1c2ccccc2c2nc3cc(OC)c(OC)cc3nc21,50,-,-,-,-,-,-,-
COc1ccc(/C(O)=C/c2nc3ccccc3n(-c3ccccc3)c2=O)cc1,-,-,37,-,-,-,-,-
COc1ccc(CCNC(=O)CCSCc2ccccc2F)cc1OC,-,-,48,-,-,-,-,-
O=C1N(c2ccccc2)c2ccccc2C1(O)C(F)(F)F (stereo not given),-,-,-,36,-,-,-,-
CCC1=Nc2ccccc2-c2nnc(SC)nc2O1,-,-,-,-,-,-,-,-
COC(=O)CSc1nnc(Cc2ccccc2)n1-c1ccc(C)cc1,-,-,-,-,-,.,.,.
COC(=O)C(Cc1ccccc1)NC(=S)NC(=O)c1ccccc1 (stereo not given),-,-,-,-,-,.,.,.
CCOc1ccc(NC(=O)Nc2ccc(Br)cn2)cc1,-,-,48,-,-,-,-,-
C=CCNC(=O)Cn1nc(-c2ccccc2)ccc1=O,-,-,-,-,-,.,.,.
CCN1CCc2[nH]c3ccccc3c2C1,-,-,54,-,-,-,-,-
CCN1C(=O)/C(=C\N2CCN(C)CC2)SC1=S,-,-,-,-,-,.,.,.
CCOc1ccc(CCNC(=O)CSc2ncn[nH]2)cc1OCC,-,-,-,-,-,.,.,.
Cc1ccc(/C=C2/N=C(c3ccccc3)NNC2=O)cc1,-,-,-,-,-,.,.,.
Cc1cc(C)n(-c2nnc(NC34CC5CC(CC(C5)C3)C4)nn2)n1,52,-,-,-,-,-,-,-
Cc1cccc2cc3c(N)c(C(=O)N4CCc5ccccc54)sc3nc12,-,-,-,-,86,-,-,-
NS(=O)(=O)c1ccc(CCNC(=O)c2ccc([N+](=O)[O-])s2)cc1,-,-,-,-,-,.,.,.
O=S(=O)(NN=Cc1ccc(O)cc1O)c1cc(Cl)c(Cl)cc1Cl,-,-,-,-,-,.,.,.
COc1ccc([C@@H]2[C@@H]3C(=O)N(C(C)(C)C)C(=O)[C@@H]3[C@]3(CC(C)C)C(=O)N(c4cccc(Br)c4)C(=O)N23)cc1,-,-,-,-,-,.,.,.
SMILES,BoNT-A LC inh2,Autofluor counter,BoNT-F LC inh,Anthrax LF inh2,MazF activator,BoNTA LC inh 1,BoNTF LC inh 1,Anthrax LF CP1
COc1ccc(C(c2nnnn2CS(=O)(=O)c2ccc(C)cc2)N2CCN(Cc3ccccc3)CC2)cc1 (stereo not given),-,-,-,-,-,-,-,-
O=C(CN1C(=O)C2CC=CCC2C1=O)Nc1ccc(OC(F)(F)F)cc1 (stereo not given),-,-,-,-,-,.,.,.
COc1ccc(C(=O)CSc2nnc(CN3CCCC3)n2-c2ccc(F)cc2)c(OC)c1,-,-,39,-,-,-,-,-
Cc1cc(C)cc(C(=O)Nc2cccc(NC(=O)c3ccco3)c2)c1,-,-,-,-,-,.,.,.
O=C(O)CCc1nn2c3ccccc3n(CC(=O)c3cccs3)c2nc1=O,-,-,-,-,-,.,.,.
Cc1ccc(C)c2nc3sc(C(=O)N4CCOCC4)c(N)c3cc12,-,-,-,-,-,-,-,-
Cc1ccc(C(=O)Nc2ccc(S(=O)(=O)N3CCc4ccccc4C3)cc2)o1,-,-,36,-,-,-,-,-
COc1cccc(CNC(=O)C(CCSC)NS(=O)(=O)c2ccc3c(c2)oc(=O)n3C)c1 (stereo not given),-,-,37,-,-,-,-,-
CCOC(=O)C1CCN(CCC(=O)Nc2cc(C)ccc2C)CC1,-,-,?,42,-,-,-,-
CCS(=O)(=O)N1CCC(C(=O)Oc2ccccc2)CC1,-,-,39,-,-,-,-,-
COc1ccc(C(=O)Nc2nc(-c3ccc([N+](=O)[O-])cc3)c(-c3ccccc3)s2)cc1,-,-,-,31,-,-,-,-
O=C(Nc1ccc(Cl)cc1)N1CCOCC1,-,-,?,-,-,.,.,.
CCn1c(=O)cc(SCC(=O)NCCCN2CCC(C)CC2)c2ccccc21,-,-,-,-,-,.,.,.
O=C(CCl)N1CCN(S(=O)(=O)c2ccc3c(c2)CCC3)CC1,-,-,-,-,-,.,.,.
Cc1cc(C)c2cc3c(N)c(C(=O)N4CCOCC4)sc3nc2c1,-,-,-,-,-,-,-,-
COc1ccccc1CNC(=O)C(CCSC)NS(=O)(=O)c1ccc2c(c1)oc(=O)n2C (stereo not given),-,-,-,-,-,.,.,.
CC(=O)Nc1ccc(S(=O)(=O)NCc2ccc(C)cc2)cc1,-,-,-,-,-,.,.,.
COc1ccc(-n2ncc3c(=O)n(CC(C)=O)cnc32)cc1,61,-,?,-,-,-,-,-
CCN(Cc1ccccc1)C(c1cc2cc(C)ccc2[nH]c1=O)c1nnnn1CCOC (stereo not given),-,-,-,-,-,-,-,-
Oc1ccccc1C1=NC(c2ccccc2)NC(c2ccccc2)C1 (stereo not given),-,-,-,-,-,.,.,.
COc1ccc(NS(=O)(=O)c2cccc(C(=O)OCC(=O)N3CCN(c4ccc(OC)cc4)CC3)c2)cc1,-,-,-,-,-,.,.,.
Cn1cc(C(=O)Nc2ccc(Cl)c(Cl)c2)cn1,-,-,-,-,-,.,.,.
COc1ccccc1Oc1ncnc2sccc12,-,-,37,-,-,-,-,-
CCSc1ncnc2c1sc1nc3c(cc12)COC(C)(C)C3,-,-,36,-,-,-,-,-
CCOC(=O)c1ccc(NC(=O)CCn2nnc3ccccc32)cc1,-,-,-,-,-,.,.,.
CCN(CC(=O)NCc1cccs1)C(=O)c1cc(S(=O)(=O)NCc2ccccc2)ccc1C,-,?,-,-,-,.,.,.
O=C(COc1ccccc1)N(Cc1nnc(-c2ccccc2Cl)o1)C1CC1,-,-,37,-,-,-,-,-
Cc1cccc(C(=O)N[C@H](C(=O)Nc2ccc3c(c2)OCO3)C(C)C)c1,-,-,-,-,-,.,.,.
Cc1cc(-c2nnc(SCC(=O)NC3CC3)n2C(C)C)cs1,-,-,-,-,-,.,.,.
Cc1cc(C)c2nc3sc(C(=O)N4CCOCC4)c(N)c3cc2c1,-,-,-,-,-,.,.,.

# Source: PubChem
